# Experimental data reported in PubChem BioAssay.
# The source made the active and inactive calls. Unless noted, no rule for the calls is given here.
# Tests used:
# [1] = test system: Hepatitis C virus NS3 helicase; assay: HCV NS3 helicase inhibitors, primary screen, biochemical, fluorescence polarization, LOPAC1280 library (AID 687035; in the data active = inhibition above about 37%); conditions: Purified HCV NS3 helicase, Cy5-dT15 ssDNA binding fluorescence polarization; stronger effect = higher value; concentration not given here
# [2] = Cy5 fluorescence quenching or enhancement artefacts, artefact control for HCV NS3 helicase inhibitor project, biochemical, LOPAC1280 (AID 687037); conditions: Cy5-DNA-NS3h complex fluorescence interference counterscreen
# [3] = sensitizers of A549 cells to miR-34 induction, primary screen, imaging, A549 dox-inducible miR-34, nuclei and caspase counts (AID 1347080;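 active = compounds whose cell count with miR-34 switched on is under 0.7 times the count with it off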); conditions: A549 miR-34 inducible, Hoechst nuclei count, 48 h
# [4] = phospholipid biosynthesis inhibitors in animal cells, primary screen, cell-based, LOPAC library, screen 4 (AID 1347384); conditions: phospholipid biosynthesis inhibition screen, at 10 µM
# [5] = viability rescue of complex I mutant cybrids, primary screen, cell-based, galactose medium, ATP luminescence (AID 1645843;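 active = z-score of at least 1.8 in each of two replicates, scored against plate mean and spread of sample wells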;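 also: positive z means more ATP and so rescue of galactose-driven cybrid death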); conditions: complex I mutant cybrid cells, 72 h, stronger effect = higher value
# [6] = survival rescue of mitochondrial mutant cells in low glucose, primary screen, MELAS cybrids, Rieske KO mouse fibroblasts, CellTiter-Glo (AID 1508586;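 active = mean z-score across replicates of 1.96 or higher in either the MELAS or the Rieske mutant cell line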;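 also: z relative to plate mean and SD of compound and empty wells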)
# [7] = stronger effect = lower value, cell number ratio, induced over uninduced
# [8] = measured here: relative caspase fold change +Dox/-Dox
# [9] = measured here: total cells with miR-34 induction, stronger effect = lower value
# [10] = measured here: total cells without miR-34 induction
# [11] = MELAS cybrid survival, CellTiter-Glo 48 h, stronger effect = higher value
# [12] = Rieske KO mouse fibroblast survival, CellTiter-Glo 72 h
SMILES,inhibition [1],fluorescence ratio (interference) [2],"fold change [3, 7]","fold change [3, 8]","cell count [3, 9]","cell count [3, 10]",outcome [4],z-score [5],"z-score [6, 11]","z-score [6, 12]"
CC(=O)O[C@H]1Cc2ccccc2N(C(N)=O)c2ccccc21,-4% (inactive),1 (inactive),0.953 (inactive),1.06,10000,10500,inactive,0.61 (inactive),,
Nc1nc2c(ncn2[C@@H]2O[C@H](CO)[C@@H](O)[C@@H]2O)c(=O)[nH]1,-2% (inactive),1 (inactive),0.934 (inactive),1.54,8710,9330,inactive,4.94 (active),,
CC[n+]1c(/C=C/C=C2/N(C)c3ccccc3C2(C)C)sc2ccccc21,1% (inactive),0.9 (inactive),1.18 (inactive),0.865,1270,1080,inactive,-1.04 (inactive),,
Nc1ccc(-c2ccc3ccccc3n2)cc1,-2% (inactive),1 (inactive),1.1 (inactive),1.06,7600,6930,inactive,-1.29 (inactive),,
CCNc1nc2c(ncn2[C@H]2C[C@H](O)[C@@H](CO)O2)c(=O)[nH]1,-2% (inactive),1 (inactive),0.97 (inactive),1.78,9970,10300,inactive,-0.005 (inactive),,
CN1Cc2sccc2C(c2ccc(O)c(O)c2)C1 (stereo not drawn),-3% (inactive),1 (inactive),1.06 (inactive),2.13,10300,9720,inactive,-1.25 (inactive),,
CN(CC[C@@H](Oc1ccc(C(F)(F)F)cc1)c1ccccc1)CC(=O)O,-2% (inactive),0.9 (inactive),1.05 (inactive),2.04,10800,10300,inactive,0.395 (inactive),,
N[C@H](C(=O)O)[C@H](Cc1ccccc1)C(=O)O,-1% (inactive),1 (inactive),0.97 (inactive),1.76,10400,10700,inactive,0.705 (inactive),,
OC[C@H]1OC(n2cnc3c(N[C@H]4CCC[C@@H]4O)ncnc32)[C@H](O)[C@@H]1O (stereo partly drawn),-3% (inactive),1 (inactive),1.03 (inactive),1.86,10800,10500,inactive,0.53 (inactive),,
Clc1ccc(N2CCN(Cc3cc4ccccn4n3)CC2)cc1,-6% (inactive),0.9 (inactive),1.01 (inactive),1.14,9670,9570,inactive,-1.08 (inactive),,
COc1ccc(-c2cc3ncc(C)n3c(Nc3ncccc3C(N)=O)n2)cc1OC,-1% (inactive),1 (inactive),0.944 (inactive),1.3,8700,9220,inactive,0.16 (inactive),,
COc1cc(C(O)CO)ccc1O (stereo not drawn),-1% (inactive),1 (inactive),0.99 (inactive),1.37,9940,10000,inactive,0.42 (inactive),,
CCCCC#Cc1nc(NC)c2ncn([C@@H]3O[C@H](CO)C(O)[C@@H]3O)c2n1 (stereo partly drawn),-2% (inactive),1 (inactive),1.02 (inactive),2.24,10300,10100,inactive,0.245 (inactive),,
c1ccc2c(c1)CC(N1CCN(c3cccc4c3OCCO4)CC1)C2,-2% (inactive),1 (inactive),1.01 (inactive),1.01,8000,7890,inactive,0.255 (inactive),,
COc1ccc2c(c1)CCC1C2CC[C@@]2(C)C1CC[C@@H]2NCCCCCCN1C(=O)CCC1=O (stereo partly drawn),-3% (inactive),1 (inactive),1.08 (inactive),0.876,8060,7440,inactive,-1.29 (inactive),,
CN(C)CCCc1cc(C(=O)Nc2ccc(-c3ccncc3)cc2)ccc1O,-1% (inactive),1 (inactive),1 (inactive),1.13,7450,7450,inactive,1.58 (inactive),,
C[C@](Cc1ccc(O)c(O)c1)(NN)C(=O)O,-4% (inactive),1 (inactive),0.947 (inactive),1.36,9110,9620,inactive,-1.02 (inactive),,
O=c1ccc2c(OCCCCc3ccccc3)c3ccoc3cc2o1,0% (inactive),1 (inactive),1.08 (inactive),1.92,8160,7580,inactive,-0.515 (inactive),,
CCN(CC)CCNC(=O)c1ccc(NS(C)(=O)=O)cc1,-2% (inactive),1.1 (inactive),1.02 (inactive),0.826,10400,10100,inactive,0.325 (inactive),,
NC[C@@H]1O[C@H](c2ccccc2)Cc2c1ccc(O)c2O,-3% (inactive),0.9 (inactive),0.966 (inactive),1.26,9490,9820,inactive,-1.3 (inactive),,
Clc1nccc2c1ccc1ccccc12,-2% (inactive),1 (inactive),1.47 (inactive),1.16,8620,5870,inactive,0.565 (inactive),,
CSc1ccccc1N1CCN(CCCCCC(=O)NC2CCCc3ccccc32)CC1 (stereo not drawn),-5% (inactive),1 (inactive),0.986 (inactive),1.19,7020,7120,inactive,-1.29 (inactive),,
COc1ccc(C2CC(=O)c3c(O)cc(O)cc3O2)cc1O (stereo not drawn),,,0.926 (inactive),0.807,9010,9730,,,-0.233 (inactive),0.0902
CCOC(=O)N1c2ccc(C(F)(F)F)cc2C(N(Cc2cc(C(F)(F)F)cc(C(F)(F)F)c2)C(=O)OC)CC1CC (stereo not drawn),,,0.939 (inactive),0.794,8370,8920,,,-0.304 (inactive),0.988
